PubChem BioAssay (EPA / NIEHS)
“And” between values parts separate entries of the source, which are not always exact repeats. Equal values may be shown once. Inconclusive results are not listed. Some structures have more than one record in an assay (separate samples or runs), and their calls can disagree. The source made the active and inactive calls. Rule for the calls, unless noted: active = hit-call score of the fitted dose curve at least 0.9, where 1 is the maximum; inactive = score below 0.9.

Legend:
[1] = IUF_NPC2c_oligodendrocyte_migration_120hr: Leibniz Research Institute for Environmental Medicine (IUF) 120-hour Neural Progenitor Cell Migration Assay for Oligodendrocyte Migration (NPC2c) (AID 2284297);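 note: O4-positive oligodendrocyte migration distance divided by radial glia migration distance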
Summary of the method: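 Human fetal cortex-derived neural progenitor spheres (0.3 mm) were plated on poly-D-lysine/laminin in N2 differentiation medium and exposed to 7 concentrations for 120 h, with half-medium renewal at day 3. Oligodendrocyte migration distance was normalized to radial glia migration, relative to DMSO.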

[2] = IUF_NPC2a_radial_glia_migration_72hr: Leibniz Research Institute for Environmental Medicine (IUF) 72-hour Neural Progenitor Cell Migration Assay for Radial Glia Migration (NPC2a) (AID 2284299)
Summary of the method: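 Primary hNPC spheres, fetal brain GW 16-19, on PDL/laminin; DMEM/F12 3:1 + 1% N2. Compound dosed day 0, 7 conc. + SC, half-medium refresh day 3. 72 h brightfield, migration distance core-to-front (um), 4 directions averaged.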

[3] = IUF_NPC2b_neuronal_migration_120hr: Leibniz Research Institute for Environmental Medicine (IUF) 120-hour Neural Progenitor Cell Migration Assay for Neuron Migration (NPC2b) (AID 2284300)
Summary of the method: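 Primary human fetal cortex neural progenitor spheres (0.3 mm) plated on poly-D-lysine/laminin in N2 differentiation medium, exposed 120 h with half-medium refresh at day 3. TUBB3-stained neuron distance from sphere core, normalized to radial glia migration, versus DMSO.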

[4] = IUF_NPC3_neuronal_differentiation_120hr: Leibniz Research Institute for Environmental Medicine (IUF) 120-hour Neuronal Differentiation Assay (NPC3) (AID 2284301)
Summary of the method: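 Human fetal (GW 16-19) neural progenitor spheres (0.3 mm) plated on poly-D-lysine/laminin in N2 differentiation medium, exposed 120 h at 37C with half-medium renewal day 3; 7 concentrations. TUBB3+ cells as % of Hoechst nuclei, CNN-identified; DMSO baseline.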

[5] = IUF_NPC4_neurite_length_120hr: Leibniz Research Institute for Environmental Medicine (IUF) 120-hour Neuronal Morphology Assay for Neurite Length (NPC4) (AID 2284302)
Summary of the method: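 Human fetal neural progenitor spheres (0.3 mm) plated on poly-D-lysine/laminin in N2 differentiation medium, exposed from day 0 for 120 h with half-medium refresh at day 3, 37C. Mean neurite length (um) of TUBB3-positive neurons from skeletonized immunostaining images; DMSO ≤0.1%.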

[6] = IUF_NPC5_oligodendrocyte_differentiation_120hr: Leibniz Research Institute for Environmental Medicine (IUF) 120-hour Oligodendrocyte Differentiation Assay (NPC5) (AID 2284304; active = hit-call score of the fitted dose curve at least 0.9, where 1 is the maximum;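 note: primary human fetal neural progenitor spheres plated to migrate and differentiate; share of O4-positive cells among Hoechst nuclei found by CNN image analysis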)
Summary of the method: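 Primary human fetal (GW 16-19) neural progenitor spheres (0.3 mm) plated on poly-D-lysine/laminin in N2 differentiation medium, exposed from day 0 for 120 h with half-medium refresh at day 3; O4-positive cells as percent of Hoechst nuclei, CNN-identified, versus DMSO.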

[7] = IUF_NPC4_neurite_area_120hr: Leibniz Research Institute for Environmental Medicine (IUF) 120-hour Neuronal Morphology Assay for Neurite Area (NPC4) (AID 2284305; active = hit-call score of the fitted dose curve at least 0.9, where 1 is the maximum)
Summary of the method: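 Human fetal neural progenitor spheres (0.3 mm) plated on poly-D-lysine/laminin in N2 differentiation medium, exposed 120 h (7 concentrations, DMSO ≤0.1%, half-medium refresh day 3). Fixed, TUBB3 immunostained; mean neurite area per neuron by Omnisphero skeletonization.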

[8] = IUF_NPC2-5_cytotoxicity_72hr: Cytotoxicity Assessment at 72 hours in the Leibniz Research Institute for Environmental Medicine (IUF) Neural Progenitor Cell Migration and Differentiation Assay for Cytotoxicity (NPC2-5) (AID 2284306; active = hit-call score of the fitted dose curve at least 0.9, where 1 is the maximum;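 note: LDH release into supernatant measured by resorufin fluorescence marking membrane damage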)
Summary of the method: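 Human fetal primary neural progenitor spheres (0.3 mm) plated on poly-D-lysine/laminin in N2 differentiation medium, exposed from day 0 at 37C. LDH-dependent resazurin-to-resorufin fluorescence in supernatant at 72 h; 7 concentrations, DMSO at most 0.1%.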

[9] = IUF_NPC2-5_cell_number_120hr: Cell Number Assessment at 120 hours in the Leibniz Research Institute for Environmental Medicine (IUF) Neural Progenitor Cell Migration and Differentiation Assay (NPC2-5) (AID 2284308);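 note: count of Hoechst-stained nuclei in migration zone around plated human neural progenitor spheres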
Summary of the method: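 Primary human fetal neural progenitor spheres (GW 16-19, 0.3 mm) plated on poly-D-lysine/laminin in N2 differentiation medium, exposed from day 0 for 120 h with half-medium refresh at day 3; Hoechst-positive nuclei counted in migration area versus DMSO control.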

[10] = read-out: CD69, CD69 (gene 969); assay: BSK_LPS_CD69: BioMAP Diversity Plus: LPS Assay for CD69 Biomarker Activity (AID 2284303); details: primary human HUVEC with PBMC
Description: BSK_LPS is a cell-based, multiplexed-readout assay that uses umbilical vein endothelium and peripheral blood mononuclear cells, a human vascular primary cell co-culture, with measurements taken at 24 hours after chemical dosing in a 96-well plate.BSK_LPS_CD69 is an assay component measured in the BSK_LPS assay. It measures CD69 antibody related to regulation of gene expression using ELISA technology.Data from the assay component BSK_LPS_CD69 was analyzed at the endpoint, BSK_LPS_CD69, in the positive analysis fitting direction relative to DMSO as the negative control and baseline of activity. Using a type of binding reporter, gain or loss-of-signal activity can be used to understand protein changes. To generalize the intended target to other relatable targets, this assay endpoint is annotated to the 'cytokine' intended target family, where the subfamily is 'inflammatory factor'.
The levels of cell surface (or secreted, indicated by the prefix "s") biomarker endpoints were measured by ELISA. Overt cytotoxicity to cells in confluent adherent cultures (all systems other than the BT system) was assessed by measuring total protein levels using sulforhodamine B (SRB) staining in parallel cultures at the time of biomarker measurements, indicated as SRB endpoints. For proliferation assays for adherent cell types, individual cell types are cultured at sub-confluence and relative cell numbers quantified by SRB staining at time points optimized for each system (48 h: 3C and CASM3C systems; 72 h: BT and HDF3CGF systems; 96 h: SAg system). SRB was performed by staining cells with 0.1% SRB after fixation with 10% TCA and reading wells at 560 nm.Viability and proliferation of PBMC (T cells) was quantified by Alamar Blue reduction for the SAg and BT systems. […] Then, Alamar Blue (20 uL/well) (Invitrogen, Cat DAL1100) was added for 6 h, and the plates were read with a fluorescence microplate reader at 546/580 nm (excitation/emission). […] Plates were read after 6 h.

Measured: AC50

CNC(=O)CSP(=S)(OC)OC
not listed: [10]
inactive: all other assays above

O=C(O)COc1ccc(Cl)cc1Cl
not listed: [6] | [7] | [10]
inactive: all other assays above

CC1(c2ccc(Oc3ccccc3)cc2)OC(=O)N(Nc2ccccc2)C1=O (configuration not stated)
active: [6] 1.61 µM
not listed: [10]
inactive: all other assays above

COP(=O)(OC)OC=C(Cl)Cl
active: [1] 38.2 µM | [2] 59.7 µM | [3] 53.3 µM | [5] 13.5 µM | [7] 13.3 µM | [9] 15 µM
inactive: [8]

CC(C)N(C(=O)COc1nnc(C(F)(F)F)s1)c1ccc(F)cc1
not listed: [10]
inactive: all other assays above

COP(=S)(OC)Oc1ccc([N+](=O)[O-])cc1
not listed: [10]
inactive: all other assays above

O=S1OCC2C(CO1)C1(Cl)C(Cl)=C(Cl)C2(Cl)C1(Cl)Cl (configuration not stated)
active: [6] 2.92 µM
not listed: [10]
inactive: all other assays above

O=C(O)C(F)(F)C(F)(F)C(F)(F)C(F)(F)C(F)(F)C(F)(F)C(F)(F)F
active: [10] 220 nM and 30 µM
inactive: [1] | [2] | [3] | [4] | [5] | [10] | [6] | [7] | [8] | [9]

CCC(C)(C)C(=O)OC1=C(c2ccc(Cl)cc2Cl)C(=O)OC12CCCCC2
not listed: [6] | [10]
inactive: all other assays above

CC[C@H](C)[C@H]1O[C@]2(C=C[C@@H]1C)C[C@@H]1C[C@@H](C/C=C(\C)[C@@H](O[C@H]3C[C@H](OC)[C@@H](O[C@H]4C[C@H](OC)[C@@H](O)[C@H](C)O4)[C@H](C)O3)[C@@H](C)/C=C/C=C3\CO[C@@H]4[C@H](O)C(C)=C[C@@H](C(=O)O1)[C@]34O)O2 (tested in a mixture with another compound)
active: [2] 7.19 µM | [5] 7.61 µM | [6] 0.444 µM | [8] 7.55 µM | [9] 7.63 µM
inactive: [1] | [3] | [7]

O=[N+]([O-])/N=C1\NCCN1Cc1ccc(Cl)nc1
not listed: [10]
inactive: all other assays above

CC1(C)C(C=C(Cl)Cl)C1C(=O)OC(C#N)c1ccc(F)c(Oc2ccccc2)c1 (configuration not stated)
active: [6] 0.227 µM
not listed: [10]
inactive: all other assays above

O=S(=O)(O)C(F)(F)C(F)(F)C(F)(F)C(F)(F)C(F)(F)C(F)(F)C(F)(F)C(F)(F)F
active: [2] 68.6 µM | [4] 2.09 µM | [5] 0.362 µM | [8] 79.3 µM | [9] 73 µM
inactive: [1] | [2] | [3] | [4] | [5] | [10] | [6] | [9]
